In PubChem BioAssay (Tox21):
Where “and” joins values, the source holds several entries; their conditions need not be identical. Equal values may be shown once. Some compounds were tested as several samples or in several runs, with calls that do not always agree. Calls of active or inactive are those of the source. Where a call stands in place of a potency, no number is given. Unless noted, calls come from the whole dose curve; as a rule, active = well fitted curve in the direction sought with a large enough effect in the repeat runs; inconclusive = weak or mixed curves; inactive = no such curve, though single readings can be large; an effect the other way counts as inactive or inconclusive.

Tests used:
[1] = qHTS assay to identify small molecule antagonists of the glucocorticoid receptor (GR) signaling pathway - cell viability counter screen (AID 720693); note: nearly all actives have a fitted effect of over 55% in size
[2] = qHTS assay for identifying genotoxic compounds that show differential cytotoxicity against isogenic chicken DT40 cell lines with known DNA damage response pathways - wild type cell line (AID 743012); note: nearly all actives have a fitted effect of over 60% in size; note: potency is the fitted concentration of half-maximal effect
In short: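 First, wild type DT40 cells were plated at 300 per well and equilibrated about 0.5 h at 37 C/5% CO2. Next, compounds in DMSO were added and exposure lasted 40 h. Finally, CellTiter-Glo was added for 30 min at room temperature and luminescence recorded.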

[3] = qHTS assay for identifying genotoxic compounds that show differential cytotoxicity against isogenic chicken DT40 cell lines with known DNA damage response pathways - Rev3 mutant cell line (AID 743014); note: nearly all actives have a fitted effect of over 55% in size; note: potency is the fitted concentration of half-maximal effect
[4] = qHTS assay for identifying genotoxic compounds that show differential cytotoxicity against isogenic chicken DT40 cell lines with known DNA damage response pathways - Rad54/Ku70 mutant cell line (AID 743015); note: nearly all actives have a fitted effect of over 60% in size; note: potency is the fitted concentration of half-maximal effect
[5] = qHTS assay to identify small molecule antagonists of the androgen receptor (AR) signaling pathway - cell viability counter screen (AID 743033; note: nearly all actives have a fitted effect of over 45% in size)
[6] = qHTS assay to identify small molecule antagonists of the androgen receptor (AR) signaling pathway using the MDA cell line - cell viability counter screen (AID 743041; note: nearly all actives have a fitted effect of over 45% in size)
In short: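 Viability counter screen run alongside the AR antagonist reporter: cells seeded 5 h before compound, R1881 added, 16 h incubation at 37C without CO2, fluorescent CellTiter-Fluor signal quantified.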

[7] = qHTS assay to identify small molecule antagonists of the thyroid receptor (TR) signaling pathway (AID 743065); note: series mostly up to about 70 µM; nearly all actives have a fitted effect of over 55% in size
In short: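 GH3.TRE-Luc rat pituitary cells carrying two TR response elements driving luciferase were plated for 4 h, given compound plus 1 nM T3 (final), and incubated 23.5 h at 37 C. ONE-Glo luminescence measured reporter inhibition; CellTiter-Fluor fluorescence tracked cytotoxicity.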

[8] = test system: thyroid hormone receptor (rat, GH3 cells); assay: qHTS assay to identify small molecule agonists of the thyroid receptor (TR) signaling pathway (AID 743066; calls by dose curve)
[9] = target: Estrogen receptor (Homo sapiens) (UniProt P03372); assay: qHTS assay to identify small molecule antagonists of the estrogen receptor alpha (ER-alpha) signaling pathway (AID 743069; active = well fitted curve in the direction sought with a large enough effect in the signal ratio in the repeat runs, not every such curve was filed as active; inconclusive = weak or mixed curves, or effect the other way; inactive = no such curve, though single readings can be large or run the other way; the % refers to the signal ratio; note: potency is the fitted concentration of half-maximal effect)
Chain of Estrogen receptor (Homo sapiens) (P03372 whole entry, looked up): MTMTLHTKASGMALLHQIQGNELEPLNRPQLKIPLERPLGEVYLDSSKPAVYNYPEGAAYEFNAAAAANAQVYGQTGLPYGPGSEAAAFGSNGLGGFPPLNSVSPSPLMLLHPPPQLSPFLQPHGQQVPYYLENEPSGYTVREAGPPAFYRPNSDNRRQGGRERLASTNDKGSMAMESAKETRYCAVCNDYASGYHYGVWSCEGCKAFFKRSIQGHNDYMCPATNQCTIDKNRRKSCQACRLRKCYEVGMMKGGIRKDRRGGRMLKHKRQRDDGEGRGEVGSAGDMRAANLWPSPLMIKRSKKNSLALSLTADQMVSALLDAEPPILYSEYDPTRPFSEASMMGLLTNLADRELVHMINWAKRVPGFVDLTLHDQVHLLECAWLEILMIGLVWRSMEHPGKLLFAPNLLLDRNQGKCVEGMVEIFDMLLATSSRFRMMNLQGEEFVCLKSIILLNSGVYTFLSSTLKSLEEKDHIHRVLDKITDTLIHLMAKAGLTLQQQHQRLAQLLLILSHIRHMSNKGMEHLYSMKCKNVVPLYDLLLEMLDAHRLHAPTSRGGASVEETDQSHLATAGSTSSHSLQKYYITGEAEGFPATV
In short: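 Estradiol-stimulated ER-alpha-UAS-bla HEK293 cells, 18 hr compound exposure at 37C. LiveBLAzer B/G substrate, 2 hr RT, fluorescence read.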

[10] = qHTS assay to identify small molecule antagonists of the estrogen receptor alpha (ER-alpha) signaling pathway - cell viability counter screen (AID 743074; calls by dose curve;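 note: HEK293 cells carrying ER-alpha-UAS-bla reporter stimulated with 17beta-estradiol; nearly all actives have a fitted effect of over 45% in size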)
[11] = target: Estrogen receptor (Homo sapiens) (UniProt P03372); assay: qHTS assay to identify small molecule agonists of the estrogen receptor alpha (ER-alpha) signaling pathway (AID 743075; calls by dose curve;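 note: HEK293 GripTite cells with ER-alpha and UAS-driven beta-lactamase reporter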)
[12] = target: Estrogen receptor (Homo sapiens) (UniProt P03372); assay: qHTS assay to identify small molecule agonists of the estrogen receptor alpha (ER-alpha) signaling pathway using the BG1 cell line (AID 743079); note: nearly all actives have a fitted effect of over 20% in size
[13] = qHTS assay to identify small molecule antagonists of the estrogen receptor alpha (ER-alpha) signaling pathway using the BG1 cell line (AID 743080; calls by dose curve;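 note: BG1 cells stimulated with 17beta-estradiol alongside compound; series mostly up to about 70 µM; nearly all actives have a fitted effect of over 25% in size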)
In short: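 Endogenous full-length ER-alpha in BG1-Luc-4E2 cells drives a stably integrated 4×ERE luciferase gene; compounds were tested against 17beta-estradiol over 21.5 h, with luminescence and multiplexed viability fluorescence recorded.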

[14] = qHTS assay to identify small molecule antagonists of the estrogen receptor alpha (ER-alpha) signaling pathway using the BG1 cell line - cell viability counter screen (AID 743081);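 note: compound given together with 17beta-estradiol as the ER stimulus; series mostly up to about 70 µM; nearly all actives have a fitted effect of over 45% in size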
Aromatase (Homo sapiens) = Aromatase (Homo sapiens) (UniProt P11511); assay: qHTS assay to identify aromatase inhibitors (AID 743083); note: series mostly up to about 70 µM; nearly all actives have a fitted effect of over 55% in size
Chain of Aromatase (Homo sapiens) (P11511 whole entry, looked up): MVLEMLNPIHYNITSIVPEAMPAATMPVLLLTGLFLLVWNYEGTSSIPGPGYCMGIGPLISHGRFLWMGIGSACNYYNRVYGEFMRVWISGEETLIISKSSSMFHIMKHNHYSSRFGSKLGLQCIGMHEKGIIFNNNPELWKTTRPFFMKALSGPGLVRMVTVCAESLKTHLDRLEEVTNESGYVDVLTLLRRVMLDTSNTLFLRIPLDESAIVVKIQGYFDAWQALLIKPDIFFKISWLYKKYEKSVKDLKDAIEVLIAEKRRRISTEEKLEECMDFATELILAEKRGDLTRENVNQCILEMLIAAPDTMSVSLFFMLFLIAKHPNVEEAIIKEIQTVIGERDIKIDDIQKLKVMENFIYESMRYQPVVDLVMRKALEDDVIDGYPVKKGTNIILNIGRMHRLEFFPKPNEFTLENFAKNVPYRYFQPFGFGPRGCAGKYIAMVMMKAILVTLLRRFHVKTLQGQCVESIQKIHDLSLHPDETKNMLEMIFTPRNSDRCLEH

[15] = qHTS assay to identify small molecule antagonists of the thyroid receptor (TR) signaling pathway - cell viability counter screen (AID 743064); note: nearly all actives have a fitted effect of over 50% in size
In short: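 CellTiter-Fluor readout, 30 min at 37 °C/5% CO2, following 23.5 h incubation of GH3.TRE-Luc cells with test compound and 1 nM T3 (final).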

[16] = target: Androgen receptor (Homo sapiens) (UniProt P10275); assay: qHTS assay to identify small molecule antagonists of the androgen receptor (AR) signaling pathway (AID 743035; active = well fitted inhibition curve with a large enough effect in the signal ratio in the repeat runs, not every such curve was filed as active; inconclusive = weak or mixed curves, or effect the other way; inactive = no such curve, though single readings can be large or run the other way; the % refers to the signal ratio)
Chain of Androgen receptor (Homo sapiens) (P10275 whole entry, looked up): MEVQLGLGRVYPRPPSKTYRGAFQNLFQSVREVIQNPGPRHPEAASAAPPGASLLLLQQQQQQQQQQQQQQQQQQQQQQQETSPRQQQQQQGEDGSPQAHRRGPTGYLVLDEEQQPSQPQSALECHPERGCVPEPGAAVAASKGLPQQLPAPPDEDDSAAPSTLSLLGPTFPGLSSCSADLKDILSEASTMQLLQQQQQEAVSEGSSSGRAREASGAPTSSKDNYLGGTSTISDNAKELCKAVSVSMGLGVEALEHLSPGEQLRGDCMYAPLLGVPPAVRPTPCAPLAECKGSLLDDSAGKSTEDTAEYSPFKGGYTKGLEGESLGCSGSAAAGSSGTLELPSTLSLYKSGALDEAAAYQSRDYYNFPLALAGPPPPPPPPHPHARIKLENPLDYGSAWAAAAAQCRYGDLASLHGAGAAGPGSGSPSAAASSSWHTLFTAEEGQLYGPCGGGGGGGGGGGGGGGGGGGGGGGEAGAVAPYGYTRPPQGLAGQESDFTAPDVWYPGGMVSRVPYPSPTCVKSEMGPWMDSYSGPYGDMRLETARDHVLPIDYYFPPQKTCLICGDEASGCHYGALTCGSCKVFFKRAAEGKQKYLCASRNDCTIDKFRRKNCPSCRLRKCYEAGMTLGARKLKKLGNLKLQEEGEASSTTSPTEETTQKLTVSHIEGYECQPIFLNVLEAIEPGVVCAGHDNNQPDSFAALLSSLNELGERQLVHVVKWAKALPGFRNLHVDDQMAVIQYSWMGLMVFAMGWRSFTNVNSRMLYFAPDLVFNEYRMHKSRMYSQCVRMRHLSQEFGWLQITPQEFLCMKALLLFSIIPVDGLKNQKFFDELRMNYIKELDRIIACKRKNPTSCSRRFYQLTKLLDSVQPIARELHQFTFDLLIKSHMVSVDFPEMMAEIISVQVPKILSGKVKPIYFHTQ
In short: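 Beta-lactamase FRET read (2 h RT incubation with LiveBLAzer B/G) following 16 h of compound plus R1881 treatment of AR-UAS-bla HEK293 cells, which had been pre-incubated 4 h at 37C.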

[17] = target: Androgen receptor (Homo sapiens) (UniProt P10275); assay: qHTS assay to identify small molecule agonists of the androgen receptor (AR) signaling pathway (AID 743036; active = well fitted activation curve with a large enough effect in the signal ratio in the repeat runs, with a control signal flat, not every such curve was filed as active; inconclusive = weak or mixed curves, or effect the other way; inactive = no such curve, though single readings can be large or run the other way; the % refers to the signal ratio)
In short: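 Following a 4 h settling period, AR-UAS-bla HEK293 cells were dosed with compounds for 16 h at 37C. A 2 h room-temperature incubation with LiveBLAzer B/G FRET substrate preceded the fluorescence measurement.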

[18] = target: Androgen receptor (Homo sapiens) (UniProt P10275); assay: qHTS assay to identify small molecule agonists of the androgen receptor (AR) signaling pathway using the MDA cell line (AID 743040; note: nearly all actives have a fitted effect of over 20% in size)
In short: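 Luminescence from ONE-Glo, read after 30 min at room temperature, reflects MMTV-driven luciferase in MDA-kb2 cells (AR- and GR-responsive). Treatment lasted 16 h at 37C, 0% CO2.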

[19] = target: Androgen receptor (Homo sapiens) (UniProt P10275); assay: qHTS assay to identify small molecule antagonists of the androgen receptor (AR) signaling pathway using the MDA cell line (AID 743042; note: nearly all actives have a fitted effect of over 55% in size)
In short: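 MDA-kb2 cells (human breast carcinoma, stably carrying an MMTV-luciferase reporter responsive to AR and GR) were plated at 3,000 cells/well and preincubated 5 hr at 37C, then given compound plus R1881 agonist for 16 h. ONE-Glo luminescence was read.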

Row | SMILES | outcome [1] | Potency [2] | Potency [3] | Potency [4] | outcome [5] | Potency [6] | Potency [7] | outcome [8] | Potency [9] | Potency [10] | outcome [11] | Potency [12] | outcome [13] | Potency [14] | Potency (Aromatase (Homo sapiens)) | Potency [15] | Potency [16] | outcome [17] | Potency [18] | outcome [19]
1 | CC(C)C1=CC2=CC[C@@H]3[C@](C)(CCC[C@@]3(C)C(=O)O)[C@H]2CC1 | inactive | inactive | inactive | inactive | inactive | inactive | inactive | inactive | inactive and 54.9 µM [inconclusive] (active) | inactive | inactive | inactive | inactive | inactive | inactive | – | – | – | – | –
2 | CCOc1ccc(NC(N)=O)cc1 | inactive | inactive | inactive | inactive | inactive | inactive | inactive | inactive | inactive | inactive | inactive | – | inactive | inactive | inactive | – | – | – | – | –
3 | C[C@@H]1CN(c2c(F)c(N)c3c(=O)c(C(=O)O)cn(C4CC4)c3c2F)C[C@H](C)N1 | inactive | inactive | inactive | inactive | inactive | inactive | – | – | inactive | inactive | inactive | inactive | inactive | inactive | inactive | inactive | – | – | – | –
4 | CCCCNc1ccc(C(=O)OCCN(CC)CC)cc1 | inactive | 2.37 µM (active) | 1.68 µM (active) | 2.37 µM (active) | inactive | inactive | – | inactive | inactive | – | inactive | inactive | inactive | – | inactive | – | – | – | – | –
5 | C1CSCCS1 | inactive | inactive | inactive | inactive | inactive | inactive | inactive | inactive | – | inactive | – | – | – | inactive | inactive | – | – | – | – | –
6 | COc1ccccc1N1CCN(CCCNc2cc(=O)n(C)c(=O)n2C)CC1 | inactive | inactive | inactive | inactive | inactive | inactive | – | – | inactive | inactive | inactive | inactive | inactive | inactive | inactive | inactive | – | – | – | –
7 | CC(C)S | inactive | inactive | inactive | inactive | inactive | inactive | inactive | inactive | inactive | inactive | inactive | inactive | inactive | inactive | inactive | – | – | – | – | –
8 | CCCCN1C[C@H](O)[C@@H](O)[C@H](O)[C@H]1CO | inactive | inactive | inactive | inactive | inactive | inactive | – | inactive | inactive | inactive | inactive | inactive | inactive | – | inactive | – | – | – | – | –
9 | CC(C)C(=O)OCC(C)(C)C(O)C(C)C (configuration not stated) | inactive | inactive | inactive | inactive | inactive | inactive | inactive | inactive | inactive | inactive | inactive | inactive | inactive | inactive | inactive | – | – | – | – | –
10 | CCCc1c2oc(C(=O)O)cc(=O)c2cc2c(=O)cc(C(=O)O)n(CC)c12 | inactive | inactive | inactive | inactive | inactive | inactive | – | – | inactive | – | inactive | inactive | inactive | inactive | inactive | – | – | – | – | –
11 | CC1=CC(=O)CC(C)(C)C1=O | inactive | inactive | inactive | inactive | inactive | inactive | inactive | inactive | inactive | inactive | inactive | inactive | inactive | inactive | inactive | – | – | – | – | –
12 | CN1CCC[C@@H]1Cc1c[nH]c2ccc(CCS(=O)(=O)c3ccccc3)cc12 | inactive | 26.6 µM (active) | 33.5 µM (active) | 29.8 µM (active) | inactive | inactive | – | inactive | – | inactive | – | – | – | – | inactive | – | – | – | – | –
13 | CC/C=C\CCOC(=O)CCCCC | inactive | inactive | inactive | inactive | inactive | inactive | inactive | inactive | inactive | inactive | inactive | inactive | inactive | inactive | inactive | – | – | – | – | –
14 | CCCN(CCC)C(=O)C(CCC(=O)O)NC(=O)c1ccccc1 (configuration not stated) | inactive | inactive | inactive | inactive | – | inactive | inactive | inactive | – | inactive | – | – | – | inactive | inactive | inactive | – | – | – | –
15 | CCCCC(CC)COC(=O)COc1cc(Cl)c(Cl)cc1Cl (configuration not stated) | inactive | inactive | inactive | inactive | – | inactive | inactive | inactive | inactive | inactive | inactive | inactive | inactive | inactive | inactive | – | – | – | – | –
16 | CC(C)(C)C1CCCCC1=O (configuration not stated) | inactive | inactive | inactive | inactive | – | inactive | – | inactive | inactive | inactive | inactive | inactive | inactive | inactive | inactive | – | – | – | – | –
17 | CC(=O)OC(C)OC(C)=O | inactive | inactive | 70.7 µM (active) | – | inactive | inactive | inactive | inactive | – | inactive | – | – | – | inactive | inactive | inactive | inactive | inactive | inactive | inactive
18 | CC(CNC1CCCCC1)OC(=O)c1ccccc1 (configuration not stated) | inactive | inactive | inactive | inactive | – | inactive | inactive | inactive | inactive | inactive | inactive | inactive | inactive | inactive | inactive | inactive | – | – | – | –
19 | CCCCCCCCc1ccc(S(=O)(=O)O)cc1 | inactive | inactive | inactive | inactive | – | inactive | inactive | inactive | – | – | – | – | – | inactive | inactive | inactive | – | – | – | –
